# Results taken from PubChem BioAssay (EPA / NIEHS).
# The source made the active and inactive calls. Rule for the calls: active = hit-call score of the fitted dose curve at least 0.9, where 1 is the maximum; inactive = score below 0.9.
# How the values were obtained:
# [1] = ATG_ISRE_CIS: Attagene CIS-FACTORIAL HepG2 Assay for human Interferon Regulatory Factor 1 (IRF1) binding to an Interferon-Stimulated Response Element (ISRE) (AID 2282948); conditions: HepG2 ISRE cis-reporter (Attagene), mRNA transcription readout; actives raise or lower the signal
# Summary of the method: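 Transiently transfected HepG2 cells carrying cis-element reporter units, dosed 24 hours. Reporter mRNA quantified by RT-PCR, fluorescent primer extension, HpaI digestion and capillary electrophoresis. Bidirectional fitting relative to DMSO.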
# [2] = ATG_M_32_CIS: Attagene CIS-FACTORIAL HepG2 Assay for M32 Transcription Factor (Internal Marker) (AID 2282949); conditions: HepG2 Attagene cis-factorial M32 reporter, mRNA; actives raise or lower the signal;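 note: background control marker of the multiplexed CIS panel rather than a real target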
# Summary of the method: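 Following 24 h chemical exposure of HepG2 cells transiently expressing cis-promoter reporter constructs, reporter transcript levels were determined by RT-PCR with fluorescent labelling and capillary electrophoresis, then fitted bidirectionally against DMSO.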
# [3] = ATG_M_06_CIS: Attagene CIS-FACTORIAL HepG2 Assay for M06 Transcription Factor (Internal Marker) (AID 2282950); conditions: HepG2 Attagene CIS-FACTORIAL M06 internal marker reporter; actives raise or lower the signal
# Summary of the method: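 Fluorescence-labelled RT-PCR products from cis-promoter reporter units, cut with HpaI and resolved by capillary electrophoresis, give the signal. Cells are human HepG2, dosed for 24 h. Serves as background control, fitted relative to DMSO.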
# [4] = molecular target: Hypoxia-inducible factor 1-alpha (Homo sapiens) (UniProt Q16665); assay: ATG_HIF1a_CIS: Attagene CIS-FACTORIAL HepG2 Assay for human Hypoxia Inducible Factor 1 (HIF1A) (AID 2282951); conditions: HepG2 Attagene cis-factorial HIF1a reporter transcription; actives raise or lower the signal
# Hypoxia-inducible factor 1-alpha (Homo sapiens), sequence (Q16665 whole entry, looked up): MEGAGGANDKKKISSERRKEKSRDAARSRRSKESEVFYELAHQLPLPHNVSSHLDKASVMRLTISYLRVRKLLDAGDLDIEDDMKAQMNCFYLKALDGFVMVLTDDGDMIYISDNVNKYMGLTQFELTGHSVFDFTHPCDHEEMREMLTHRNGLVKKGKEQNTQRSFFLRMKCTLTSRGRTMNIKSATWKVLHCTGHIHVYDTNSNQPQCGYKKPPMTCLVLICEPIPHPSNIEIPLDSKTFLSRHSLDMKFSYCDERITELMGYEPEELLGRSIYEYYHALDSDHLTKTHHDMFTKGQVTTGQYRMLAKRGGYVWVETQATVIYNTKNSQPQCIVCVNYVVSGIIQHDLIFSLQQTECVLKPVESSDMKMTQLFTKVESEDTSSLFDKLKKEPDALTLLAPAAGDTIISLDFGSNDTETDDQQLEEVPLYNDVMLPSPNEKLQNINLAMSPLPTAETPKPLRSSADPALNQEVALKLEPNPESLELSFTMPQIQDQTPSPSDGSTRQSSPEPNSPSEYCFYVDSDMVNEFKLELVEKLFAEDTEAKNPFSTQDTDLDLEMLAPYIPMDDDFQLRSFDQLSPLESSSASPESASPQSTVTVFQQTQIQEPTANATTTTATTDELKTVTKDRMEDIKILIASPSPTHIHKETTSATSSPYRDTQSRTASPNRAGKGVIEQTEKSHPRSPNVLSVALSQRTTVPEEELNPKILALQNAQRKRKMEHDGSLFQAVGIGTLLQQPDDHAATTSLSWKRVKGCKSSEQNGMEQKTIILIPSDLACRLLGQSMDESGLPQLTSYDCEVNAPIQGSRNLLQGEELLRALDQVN
# Summary of the method: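 Cis-element reporter constructs were transiently transfected into HepG2 cells, which were treated for 24 h; reporter RNA was reverse-transcribed, amplified, labelled and resolved by capillary electrophoresis.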
# [5] = molecular target: Hepatocyte nuclear factor 6 (Homo sapiens) (UniProt Q9UBC0); assay: ATG_HNF6_CIS: Attagene CIS-FACTORIAL HepG2 Assay for human Hepatocyte Nuclear Factor 6 (HNF6) (AID 2282952); conditions: HepG2 Attagene cis-factorial HNF6 reporter transcription; actives raise or lower the signal
# Hepatocyte nuclear factor 6 (Homo sapiens), sequence (Q9UBC0 whole entry, looked up): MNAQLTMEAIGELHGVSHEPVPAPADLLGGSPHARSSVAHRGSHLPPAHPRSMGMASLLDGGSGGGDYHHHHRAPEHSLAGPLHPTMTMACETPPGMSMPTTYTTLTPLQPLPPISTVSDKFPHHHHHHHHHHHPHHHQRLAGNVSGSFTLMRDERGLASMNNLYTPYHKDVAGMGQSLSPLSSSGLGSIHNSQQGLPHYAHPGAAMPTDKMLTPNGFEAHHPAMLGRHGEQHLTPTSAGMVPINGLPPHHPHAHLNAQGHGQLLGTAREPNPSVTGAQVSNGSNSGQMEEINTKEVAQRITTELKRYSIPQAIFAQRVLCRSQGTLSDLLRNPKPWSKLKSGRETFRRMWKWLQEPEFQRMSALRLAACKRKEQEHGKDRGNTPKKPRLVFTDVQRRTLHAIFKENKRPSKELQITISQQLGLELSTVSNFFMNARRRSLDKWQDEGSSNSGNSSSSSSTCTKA
# Summary of the method: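 HepG2 cells transiently transfected with cis-element-driven multiple reporter transcription units, dosed 24 h; reporter mRNA quantified by RT-PCR, FAM primer extension, HpaI digestion and capillary electrophoresis; bidirectional fit versus DMSO baseline.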
# [6] = molecular target: Heat shock factor protein 1 (Homo sapiens) (UniProt Q00613); assay: ATG_HSE_CIS: Attagene CIS-FACTORIAL HepG2 Assay for human Heat Shock Transcription Factor 1 (HSE) (AID 2282953); conditions: HepG2 HSE cis-reporter, Attagene RNA transcription; actives raise or lower the signal
# Heat shock factor protein 1 (Homo sapiens), sequence (Q00613 whole entry, looked up): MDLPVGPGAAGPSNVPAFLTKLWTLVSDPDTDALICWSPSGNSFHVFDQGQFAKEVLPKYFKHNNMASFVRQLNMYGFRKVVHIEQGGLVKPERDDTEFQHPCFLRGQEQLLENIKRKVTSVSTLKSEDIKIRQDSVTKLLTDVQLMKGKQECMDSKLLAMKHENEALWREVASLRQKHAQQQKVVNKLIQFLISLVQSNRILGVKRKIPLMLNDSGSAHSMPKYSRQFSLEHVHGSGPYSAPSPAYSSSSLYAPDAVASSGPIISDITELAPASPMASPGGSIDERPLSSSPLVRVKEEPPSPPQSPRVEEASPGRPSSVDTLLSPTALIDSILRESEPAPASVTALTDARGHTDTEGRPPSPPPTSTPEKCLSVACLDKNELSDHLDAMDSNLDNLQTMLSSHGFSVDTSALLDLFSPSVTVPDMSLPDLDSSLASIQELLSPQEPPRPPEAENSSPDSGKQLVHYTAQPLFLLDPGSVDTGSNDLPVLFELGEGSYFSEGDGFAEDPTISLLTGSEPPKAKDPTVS
# Summary of the method: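 After a 24 h incubation with test chemical, transfected HepG2 cells were harvested for RNA; reporter transcripts were measured by RT-PCR and capillary electrophoresis. Values reflect gain or loss of signal relative to DMSO.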
# [7] = ATG_MRE_CIS: Attagene CIS-FACTORIAL HepG2 Assay for human Metal Responsive Element (MRE) (AID 2282954); conditions: HepG2 MRE cis-reporter transcription, Attagene multiplex; actives raise or lower the signal
# Summary of the method: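 After a 24 h chemical exposure, transiently transfected HepG2 cells yield RNA whose reporter sequences are amplified, FAM-labelled and sized by capillary electrophoresis. Curves are fitted bidirectionally relative to DMSO.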
# [8] = molecular target: Paired box protein Pax-6 (Homo sapiens) (UniProt P26367); assay: ATG_Pax6_CIS: Attagene CIS-FACTORIAL HepG2 Assay for human Paired Box 6 (PAX6) (AID 2282956); conditions: HepG2 CIS-FACTORIAL PAX6 reporter transcription, RNA readout; actives raise or lower the signal
# Paired box protein Pax-6 (Homo sapiens), sequence (P26367 whole entry, looked up): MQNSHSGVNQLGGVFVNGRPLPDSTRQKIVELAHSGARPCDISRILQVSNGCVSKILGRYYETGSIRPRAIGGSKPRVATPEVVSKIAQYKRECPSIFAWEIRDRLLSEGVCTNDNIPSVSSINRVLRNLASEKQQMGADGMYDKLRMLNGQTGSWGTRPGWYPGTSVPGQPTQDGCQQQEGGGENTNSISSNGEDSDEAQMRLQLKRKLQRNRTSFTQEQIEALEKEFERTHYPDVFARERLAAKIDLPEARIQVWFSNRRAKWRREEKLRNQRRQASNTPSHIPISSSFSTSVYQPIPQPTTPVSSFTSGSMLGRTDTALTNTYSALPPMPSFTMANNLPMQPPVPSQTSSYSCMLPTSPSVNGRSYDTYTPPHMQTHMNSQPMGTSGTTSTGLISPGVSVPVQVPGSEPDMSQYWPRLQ
# Summary of the method: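 HepG2 cells transiently transfected with cis-promoter-driven multiplexed reporter units sensing endogenous transcription factor activity; 24 h chemical exposure. Reporter mRNA quantified by RT-PCR, 6-FAM labelling, HpaI digestion and capillary electrophoresis; bidirectional fit versus DMSO baseline.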
# [9] = ATG_PXRE_CIS: Attagene CIS-FACTORIAL HepG2 Assay for human Pregnane X Receptor Element (PXRE) (AID 2282957); conditions: HepG2 Attagene CIS-FACTORIAL PXRE reporter, mRNA; actives raise or lower the signal
# Summary of the method: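 HepG2 cells transiently transfected with cis-regulated multiple reporter transcription units; endogenous factor activity measured as reporter mRNA 24 h after dosing. RT-PCR, fluorescent primer extension, HpaI digestion, capillary electrophoresis; bidirectional fit versus DMSO baseline.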
# [10] = ATG_Sox_CIS: Attagene CIS-FACTORIAL HepG2 Assay for human SRY-box transcription factor (SOX) (AID 2282960); conditions: HepG2 Attagene cis-factorial SOX reporter, mRNA; actives raise or lower the signal
# Summary of the method: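 Fluorescence-labelled cDNA fragments from reporter transcripts, sized by CE, give the signal. Cells: HepG2, transiently transfected with cis-regulated reporter units. Exposure 24 h; DMSO negative control; bidirectional curve fitting.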
# [11] = molecular target: Transcription factor Sp1 (Homo sapiens) (UniProt P08047); assay: ATG_Sp1_CIS: Attagene CIS-FACTORIAL HepG2 Assay for human Specificity Protein 1 (Sp1) (AID 2282961); conditions: HepG2 Sp1 cis-reporter transcription, actives raise or lower the signal
# Transcription factor Sp1 (Homo sapiens), sequence (P08047 whole entry, looked up): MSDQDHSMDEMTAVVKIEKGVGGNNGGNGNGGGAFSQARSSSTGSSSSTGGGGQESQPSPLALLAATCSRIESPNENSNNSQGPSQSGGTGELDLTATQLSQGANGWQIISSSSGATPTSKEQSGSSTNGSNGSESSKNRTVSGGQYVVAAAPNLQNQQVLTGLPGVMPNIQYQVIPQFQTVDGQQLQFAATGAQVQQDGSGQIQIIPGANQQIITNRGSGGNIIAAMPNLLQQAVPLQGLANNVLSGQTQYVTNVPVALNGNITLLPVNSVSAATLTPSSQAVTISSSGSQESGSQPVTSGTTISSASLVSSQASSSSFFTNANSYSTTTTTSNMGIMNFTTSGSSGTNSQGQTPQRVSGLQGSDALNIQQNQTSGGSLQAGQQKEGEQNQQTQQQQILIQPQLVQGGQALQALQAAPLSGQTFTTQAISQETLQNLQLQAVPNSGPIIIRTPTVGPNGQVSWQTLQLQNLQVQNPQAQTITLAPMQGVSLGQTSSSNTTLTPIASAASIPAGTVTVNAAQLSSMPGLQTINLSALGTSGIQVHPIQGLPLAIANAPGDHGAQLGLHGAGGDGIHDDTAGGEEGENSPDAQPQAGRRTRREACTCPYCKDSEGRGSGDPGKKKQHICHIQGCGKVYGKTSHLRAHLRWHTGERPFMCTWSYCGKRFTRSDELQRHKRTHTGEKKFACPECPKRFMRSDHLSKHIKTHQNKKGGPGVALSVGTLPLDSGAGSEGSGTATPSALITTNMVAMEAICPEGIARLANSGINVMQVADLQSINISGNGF
# Summary of the method: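 Chemicals are dosed onto HepG2 cells transfected with multiple cis-promoter reporter constructs, and after 24 h reporter RNA is reverse-transcribed, PCR-amplified and resolved by capillary electrophoresis for fluorescence quantitation; activity is scored up or down against DMSO.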
# [12] = ATG_SREBP_CIS: Attagene CIS-FACTORIAL HepG2 Assay for human Sterol Regulatory Element Binding (SREBP) (AID 2282962); conditions: HepG2 Attagene cis-factorial SREBP reporter, mRNA; actives raise or lower the signal
# Summary of the method: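 HepG2 cells transiently transfected with multiplexed cis-promoter reporter units sensing endogenous transcription factors; reporter mRNA measured 24 h after dosing by RT-PCR, 6-FAM labeling, HpaI digestion and capillary electrophoresis. Bidirectional fit versus DMSO.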
# [13] = molecular target: Signal transducer and activator of transcription 3 (Homo sapiens) (UniProt P40763); assay: ATG_STAT3_CIS: Attagene CIS-FACTORIAL HepG2 Assay for human Signal Transducer and Activator of Transcription 3 (STAT3) (AID 2282963); conditions: HepG2, Attagene cis-factorial STAT3 reporter transcription; actives raise or lower the signal
# Signal transducer and activator of transcription 3 (Homo sapiens), sequence (P40763 whole entry, looked up): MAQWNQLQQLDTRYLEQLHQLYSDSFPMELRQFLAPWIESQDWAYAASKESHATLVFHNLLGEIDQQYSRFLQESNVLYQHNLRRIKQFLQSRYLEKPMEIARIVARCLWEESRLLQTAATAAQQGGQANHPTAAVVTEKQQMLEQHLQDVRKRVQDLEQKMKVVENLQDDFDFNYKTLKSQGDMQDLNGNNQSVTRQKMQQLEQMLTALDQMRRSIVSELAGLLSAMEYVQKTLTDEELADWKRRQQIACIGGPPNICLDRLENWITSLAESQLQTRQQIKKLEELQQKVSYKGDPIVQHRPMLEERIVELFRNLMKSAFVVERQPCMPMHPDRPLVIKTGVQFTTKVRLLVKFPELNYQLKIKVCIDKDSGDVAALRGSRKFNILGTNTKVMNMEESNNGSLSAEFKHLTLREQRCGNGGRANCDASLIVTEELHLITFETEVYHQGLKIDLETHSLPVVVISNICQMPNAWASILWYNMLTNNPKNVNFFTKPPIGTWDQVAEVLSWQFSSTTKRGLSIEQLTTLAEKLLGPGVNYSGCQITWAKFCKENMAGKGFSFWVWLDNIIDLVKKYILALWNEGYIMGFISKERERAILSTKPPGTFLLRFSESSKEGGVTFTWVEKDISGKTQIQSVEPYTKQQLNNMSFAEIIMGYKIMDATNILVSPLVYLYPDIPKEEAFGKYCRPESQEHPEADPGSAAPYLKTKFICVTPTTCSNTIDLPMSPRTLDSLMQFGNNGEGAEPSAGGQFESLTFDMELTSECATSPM
# Summary of the method: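 After a 24 h compound incubation, total RNA from MRTU-transfected HepG2 cells was converted to cDNA and reporter sequences PCR-amplified, labelled and profiled by capillary electrophoresis. Gain and loss of signal were referenced to DMSO.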
# [14] = ATG_TA_CIS: Attagene CIS-FACTORIAL HepG2 Assay for human TA Basal Promoter (AID 2282964); conditions: HepG2 Attagene CIS-factorial TA basal promoter reporter; actives raise or lower the signal
# Summary of the method: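 Multiplexed mRNA reporter assay, HepG2, 24 h. Reporter cDNA amplified, 6-FAM primer-extended, HpaI-cut, CE-sized; DMSO = negative control and baseline.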
# [15] = ATG_TCF_b_cat_CIS: Attagene CIS-FACTORIAL HepG2 Assay for human T-Cell-Factor with beta-catenin (TCF/b-cat) (AID 2282965); conditions: HepG2 TCF/beta-catenin cis-reporter transcription, actives raise or lower the signal
# Summary of the method: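 Endogenous transcription factor activity is captured through cis-promoter reporter constructs transiently introduced into human HepG2 liver cells. Induced reporter mRNA is measured after 24 h and fitted bidirectionally relative to DMSO.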
# [16] = ATG_PPRE_CIS: Attagene CIS-FACTORIAL HepG2 Assay for human Peroxisome Proliferator-activated Response Element (PPRE) (AID 2282958); conditions: HepG2 PPRE cis-element reporter, Attagene transcription factor profiling; actives raise or lower the signal
# Summary of the method: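 DMSO served as negative control and baseline for bidirectional curve fitting. Signal came from PPRE-regulated reporter mRNA in HepG2 cells, measured 24 h post-dosing by RT-PCR, 6-FAM primer extension and capillary electrophoresis.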
# [17] = ATG_GRE_CIS: Attagene CIS-FACTORIAL HepG2 Assay for human Glucocorticoid Response Elements (GRE) (AID 2282947); conditions: HepG2 GRE cis-reporter, Attagene multiplex mRNA; actives raise or lower the signal
# Summary of the method: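 Assay uses human hepatoma HepG2 cells transfected with cis-promoter reporter units, exposed 24 h. mRNA from reporters detected by RT-PCR plus capillary electrophoresis; DMSO serves as negative control and baseline.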
# [18] = ATG_PBREM_CIS: Attagene CIS-FACTORIAL HepG2 Assay for human Phenobarbital-responsive Enhancer Module (PBREM) (AID 2282955); conditions: HepG2 PBREM cis-reporter, Attagene multiplexed transcription; actives raise or lower the signal
# Summary of the method: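 Multiplexed cis-reporter readout in human hepatoma HepG2 cells; PBREM-regulated transcript quantified after 24 h exposure by fluorescent RT-PCR fragment analysis. Signal changes up or down fitted relative to DMSO.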
# [19] = ATG_RORE_CIS: Attagene CIS-FACTORIAL HepG2 Assay for human RAR-related Orphan Receptor Element (RORE) (AID 2282959); conditions: HepG2 Attagene cis-factorial RORE reporter, mRNA; actives raise or lower the signal
# Summary of the method: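 Transfect HepG2 with MRTUs; treat 24 h; extract RNA; RT with oligo(dT); PCR with reporter-specific primers; 6-FAM primer extension; HpaI digest 2 h at 37 C; capillary electrophoresis. Fit vs DMSO, bidirectional.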
smiles,measurement,setting,value
S=C1NCCN1,outcome,[1],inactive
same,outcome,[2],inactive
same,outcome,[3],inactive
same,outcome,[4],inactive
same,outcome,[5],inactive
same,outcome,[6],inactive
same,outcome,[7],inactive
same,outcome,[8],inactive
same,outcome,[9],inactive
same,outcome,[10],inactive
same,outcome,[11],inactive
same,outcome,[12],inactive
same,outcome,[13],inactive
same,outcome,[14],inactive
same,outcome,[15],inactive
CC(=NC#N)N(C)Cc1ccc(Cl)nc1,outcome,[1],inactive
same,outcome,[2],inactive
same,outcome,[3],inactive
same,outcome,[4],inactive
same,outcome,[5],inactive
same,outcome,[6],inactive
same,outcome,[7],inactive
same,outcome,[8],inactive
same,AC50,[9],64.9 µM (active)
same,outcome,[16],inactive
same,outcome,[10],inactive
same,outcome,[11],inactive
same,outcome,[12],inactive
same,outcome,[13],inactive
same,outcome,[14],inactive
same,outcome,[15],inactive
CCCCOC(=O)[C@@H](C)Oc1ccc(Oc2ccc(C#N)cc2F)cc1,outcome,[17],inactive
same,outcome,[1],inactive
same,outcome,[2],inactive
same,outcome,[3],inactive
same,outcome,[4],inactive
same,outcome,[5],inactive
same,outcome,[6],inactive
same,outcome,[7],inactive
same,outcome,[18],inactive
same,outcome,[8],inactive
same,AC50,[9],64.7 µM (active)
same,outcome,[16],inactive
same,outcome,[19],inactive
same,outcome,[11],inactive
same,outcome,[13],inactive
same,outcome,[14],inactive
same,outcome,[15],inactive
CC(C)=CC1C(C(=O)OCN2C(=O)C3=C(CCCC3)C2=O)C1(C)C (stereo not given),outcome,[17],inactive
same,outcome,[1],inactive
same,outcome,[2],inactive
same,outcome,[3],inactive
same,AC50,[4],50 µM (active)
same,outcome,[5],inactive
same,AC50,[6],93.9 µM (active)
same,AC50,[7],64.6 µM (active)
same,AC50,[8],74 µM (active)
same,AC50,[9],13.5 µM (active)
same,AC50,[19],50 µM (active)
same,outcome,[10],inactive
same,outcome,[11],inactive
same,outcome,[13],inactive
same,outcome,[14],inactive
same,outcome,[15],inactive
CC(C)[C@H](C(=O)O[C@H](C#N)c1cccc(Oc2ccccc2)c1)c1ccc(Cl)cc1,outcome,[1],inactive
same,outcome,[2],inactive
same,outcome,[3],inactive
same,outcome,[4],inactive
same,outcome,[5],inactive
same,outcome,[6],inactive
same,outcome,[7],inactive
same,AC50,[18],9.24 µM (active)
same,outcome,[8],inactive
same,AC50,[9],1.04 µM (active)
same,outcome,[16],inactive
same,outcome,[10],inactive
same,outcome,[11],inactive
same,outcome,[12],inactive
same,outcome,[13],inactive
same,outcome,[14],inactive
same,outcome,[15],inactive
CSc1nc(NC(C)C)nc(NC(C)C)n1,outcome,[1],inactive
same,outcome,[2],inactive
same,outcome,[3],inactive
same,outcome,[4],inactive
same,outcome,[5],inactive
same,outcome,[6],inactive
same,outcome,[7],inactive
same,outcome,[18],inactive
same,outcome,[8],inactive
same,AC50,[9],4.94 µM (active)
same,outcome,[19],inactive
same,outcome,[11],inactive
same,outcome,[12],inactive
same,outcome,[13],inactive
same,outcome,[14],inactive
same,outcome,[15],inactive
CCOP(=S)(OCC)Oc1cc(C)nc(C(C)C)n1,outcome,[17],inactive
same,outcome,[1],inactive
same,outcome,[2],inactive
same,outcome,[3],inactive
same,outcome,[4],inactive
same,outcome,[5],inactive
same,outcome,[6],inactive
same,outcome,[7],inactive
same,AC50,[18],9.92 µM (active)
same,outcome,[8],inactive
same,AC50,[9],4.15 µM (active)
same,AC50,[16],26 µM (active)
same,outcome,[19],inactive
same,outcome,[11],inactive
same,AC50,[12],21.7 µM (active)
same,outcome,[13],inactive
same,outcome,[14],inactive
same,outcome,[15],inactive
